Data: PubChem BioAssay (EPA / NIEHS)
Active and inactive are the calls of the source. The calls were made as follows: active = hit-call score of the fitted dose curve at least 0.9, where 1 is the maximum; inactive = score below 0.9.

Key:
[1] = ATG_E_Box_CIS: Attagene CIS-FACTORIAL HepG2 Assay for human Enhancer Box (E-box) (AID 2282936); conditions: HepG2 E-box cis-reporter transcription, actives raise or lower the signal
Method in brief: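 Cells: HepG2 (human liver), transient MRTU transfection. Exposure 24 h. RNA → oligo(dT) RT → PCR → 6-FAM label → HpaI → CE. Activity fitted both directions relative to DMSO.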

[2] = ATG_M_61_CIS: Attagene CIS-FACTORIAL HepG2 Assay for M61 Transcription Factor (Internal Marker) (AID 2282937); conditions: HepG2 Attagene CIS-FACTORIAL M61 internal marker reporter; actives raise or lower the signal
Method in brief: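 Transfect HepG2 with MRTUs; dose 24 h; isolate RNA; reverse-transcribe with DNase I treatment; PCR-amplify, FAM-label and cut with HpaI for 2 h at 37 C; resolve by CE. Bidirectional fitting against DMSO.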

[3] = ATG_EGR_CIS: Attagene CIS-FACTORIAL HepG2 Assay for human Early Growth Response 1 (EGR1) (AID 2282938); conditions: HepG2 Attagene CIS-FACTORIAL EGR reporter mRNA; actives raise or lower the signal
Method in brief: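 After a 24 h treatment of transiently transfected HepG2 cells, total RNA was reverse-transcribed and reporter sequences PCR-amplified, labelled and run on capillary electrophoresis. Reporters sit under cis-regulatory promoters sensing endogenous factors.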

[4] = ATG_M_19_CIS: Attagene CIS-FACTORIAL HepG2 Assay for M19 Transcription Factor (Internal Marker) (AID 2282939); conditions: HepG2 Attagene CIS-FACTORIAL M19 internal marker reporter; actives raise or lower the signal
Method in brief: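 In this multiplexed cell assay, transiently transfected HepG2 reporter units report endogenous transcription-factor activity; after 24 hours of treatment, labelled reporter cDNA fragments are quantified by capillary electrophoresis and fitted bidirectionally against DMSO.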

[5] = ATG_ERE_CIS: Attagene CIS-FACTORIAL HepG2 Assay for Estrogen Response Element (ERE) (AID 2282940); conditions: HepG2 ERE cis-reporter, Attagene RNA transcript; actives raise or lower the signal
Method in brief: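 Measuring endogenous transcription factor output, the assay doses transfected HepG2 cells for 24 hours and quantifies reporter transcripts by fluorescent RT-PCR and capillary electrophoresis, with DMSO as baseline.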

[6] = target: Hepatocyte nuclear factor 3-beta (Homo sapiens) (UniProt Q9Y261); experiment: ATG_FoxA2_CIS: Attagene CIS-FACTORIAL HepG2 Assay for human Forkhead box A2 (FOXA2) (AID 2282942); conditions: HepG2 cis-reporter transcription factor activity, 24 h; actives raise or lower the signal
Method in brief: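 24 h dosing of HepG2 bearing cis-reporter constructs; mRNA readout by RT-PCR/CE fluorescence; bidirectional fit, DMSO baseline.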

[7] = ATG_FoxO_CIS: Attagene CIS-FACTORIAL HepG2 Assay for human Forkhead box O (FoxO) (AID 2282943); conditions: HepG2 Attagene cis-reporter, FoxO element, mRNA; actives raise or lower the signal
Method in brief: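 Endogenous transcription factor activity read from multiplexed cis-promoter reporter transcripts in transiently transfected HepG2, 24 h after dosing. Reporter RNA measured via RT-PCR plus capillary electrophoresis of FAM-labeled products; gain or loss relative to DMSO.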

[8] = ATG_GATA_CIS: Attagene CIS-FACTORIAL HepG2 Assay for human GATA Binding Protein (AID 2282944); conditions: HepG2 GATA cis-element reporter, Attagene multiplex mRNA; actives raise or lower the signal
Method in brief: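 Measures endogenous transcription factor-driven reporter mRNA in HepG2 cells transiently carrying cis-regulated constructs. 24 h dosing; RNA via oligo(dT) reverse transcription, PCR, HpaI digestion, capillary electrophoresis; fitted relative to DMSO.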

[9] = ATG_GLI_CIS: Attagene CIS-FACTORIAL HepG2 Assay for human Zinc Finger Protein GLI1 (AID 2282945); conditions: HepG2, Attagene cis-factorial reporter mRNA, GLI element; actives raise or lower the signal
Method in brief: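 Bidirectional curve fits relative to DMSO, using reporter mRNA levels from RT-PCR plus capillary electrophoresis. Cells were HepG2 transiently carrying cis-regulated reporter constructs, harvested 24 h after dosing.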

[10] = ATG_GRE_CIS: Attagene CIS-FACTORIAL HepG2 Assay for human Glucocorticoid Response Elements (GRE) (AID 2282947); conditions: HepG2 GRE cis-reporter, Attagene multiplex mRNA; actives raise or lower the signal
Method in brief: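 Transient MRTU transfection of human HepG2 liver cells; cis-regulated reporters report endogenous factors. 24 h dosing → RNA isolation → RT-PCR → 6-FAM primer extension → HpaI cut → CE fragment analysis. Bidirectional fit, DMSO negative control.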

[11] = ATG_ISRE_CIS: Attagene CIS-FACTORIAL HepG2 Assay for human Interferon Regulatory Factor 1 (IRF1) binding to an Interferon-Stimulated Response Element (ISRE) (AID 2282948); conditions: HepG2 ISRE cis-reporter (Attagene), mRNA transcription readout; actives raise or lower the signal
Method in brief: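 Transfected HepG2 (multiple reporter transcription units, cis elements) dosed 24 h. RNA → oligo(dT) RT → PCR → 6-FAM primer extension → HpaI → CE. DMSO = negative control/baseline.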

[12] = ATG_M_32_CIS: Attagene CIS-FACTORIAL HepG2 Assay for M32 Transcription Factor (Internal Marker) (AID 2282949); conditions: HepG2 Attagene cis-factorial M32 reporter, mRNA; actives raise or lower the signal;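 also: background control marker of the multiplexed CIS panel rather than a real target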
Method in brief: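 Fluorescent capillary electrophoresis peaks of HpaI-digested, FAM-labelled RT-PCR reporter products give the signal. Source: transiently transfected human liver HepG2 cells, 24 h after chemical dosing; bidirectional fitting against DMSO.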

[13] = ATG_M_06_CIS: Attagene CIS-FACTORIAL HepG2 Assay for M06 Transcription Factor (Internal Marker) (AID 2282950); conditions: HepG2 Attagene CIS-FACTORIAL M06 internal marker reporter; actives raise or lower the signal
Method in brief: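 One of many multiplexed endpoints: HepG2 reporter mRNA after 24 h dosing, detected by RT-PCR and capillary electrophoresis fluorescence; gain or loss of signal analysed against DMSO.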

[14] = target: Hypoxia-inducible factor 1-alpha (Homo sapiens) (UniProt Q16665); experiment: ATG_HIF1a_CIS: Attagene CIS-FACTORIAL HepG2 Assay for human Hypoxia Inducible Factor 1 (HIF1A) (AID 2282951); conditions: HepG2 Attagene cis-factorial HIF1a reporter transcription; actives raise or lower the signal
Method in brief: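 After 24 h chemical exposure of reporter-transfected HepG2 cells, reporter cDNA was PCR-amplified, labelled by 6-FAM primer extension (2 min 95 C, 20 s 68 C, 10 min 72 C), HpaI-cut (2 h, 37 C) and analysed by CE.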

[15] = target: Hepatocyte nuclear factor 6 (Homo sapiens) (UniProt Q9UBC0); experiment: ATG_HNF6_CIS: Attagene CIS-FACTORIAL HepG2 Assay for human Hepatocyte Nuclear Factor 6 (HNF6) (AID 2282952); conditions: HepG2 Attagene cis-factorial HNF6 reporter transcription; actives raise or lower the signal
Method in brief: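 Transiently transfected HepG2 cells expressing cis-regulated reporter transcription units were exposed to chemical for 24 h in a 24-well format. Reporter transcript abundance was determined by fluorescence capillary electrophoresis.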

[16] = target: Heat shock factor protein 1 (Homo sapiens) (UniProt Q00613); experiment: ATG_HSE_CIS: Attagene CIS-FACTORIAL HepG2 Assay for human Heat Shock Transcription Factor 1 (HSE) (AID 2282953); conditions: HepG2 HSE cis-reporter, Attagene RNA transcription; actives raise or lower the signal
Method in brief: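 Using HepG2 with transfected cis-driven reporter constructs, compound effects on endogenous factor activity are scored as reporter mRNA change at 24 h. Detection: RT-PCR, HpaI digestion, capillary electrophoresis; bidirectional fitting to DMSO.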

[17] = ATG_PBREM_CIS: Attagene CIS-FACTORIAL HepG2 Assay for human Phenobarbital-responsive Enhancer Module (PBREM) (AID 2282955); conditions: HepG2 PBREM cis-reporter, Attagene multiplexed transcription; actives raise or lower the signal
Method in brief: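 Measures endogenous factor action on a phenobarbital-responsive enhancer module. HepG2 transiently carrying cis reporters, 24 h treatment, mRNA read-out by RT-PCR plus capillary electrophoresis.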

[18] = ATG_Ets_CIS: Attagene CIS-FACTORIAL HepG2 Assay for human Erythroblast Transformation Specific (ETS) (AID 2282941); conditions: HepG2 ETS cis-reporter transcription, actives raise or lower the signal
Method in brief: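 Steps: transfect HepG2 with multiple reporter units; treat compound 24 h; isolate RNA, DNase-treat, reverse-transcribe; PCR-amplify, label with 6-FAM, digest with HpaI; separate by capillary electrophoresis. Activity fitted both directions versus DMSO.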

[19] = target: Bile acid receptor (Homo sapiens) (UniProt Q96RI1); experiment: ATG_IR1_CIS: Attagene CIS-FACTORIAL HepG2 Assay for human Nuclear Receptor Subfamily 1 Group H Member 4 (NR1H4), IR1 submotif (AID 2282946); conditions: IR1 reporter transcription, actives raise or lower the signal
Method in brief: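 Cells (human HepG2) carry transiently transfected cis-promoter reporter transcription units. Compounds are incubated 24 h, total RNA is reverse-transcribed and amplified, and labelled fragments are resolved by capillary electrophoresis. Curves use DMSO as baseline.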

[20] = ATG_MRE_CIS: Attagene CIS-FACTORIAL HepG2 Assay for human Metal Responsive Element (MRE) (AID 2282954); conditions: HepG2 MRE cis-reporter transcription, Attagene multiplex; actives raise or lower the signal
Method in brief: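 Transient MRTU transfection of HepG2 (FuGene 6); 24 h dosing; total RNA → oligo(dT) RT, PCR, 6-FAM primer extension, HpaI cut, CE. Bidirectional fit vs DMSO.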

Measured: AC50

Heat shock factor protein 1 (Homo sapiens), sequence (Q00613 whole entry, looked up): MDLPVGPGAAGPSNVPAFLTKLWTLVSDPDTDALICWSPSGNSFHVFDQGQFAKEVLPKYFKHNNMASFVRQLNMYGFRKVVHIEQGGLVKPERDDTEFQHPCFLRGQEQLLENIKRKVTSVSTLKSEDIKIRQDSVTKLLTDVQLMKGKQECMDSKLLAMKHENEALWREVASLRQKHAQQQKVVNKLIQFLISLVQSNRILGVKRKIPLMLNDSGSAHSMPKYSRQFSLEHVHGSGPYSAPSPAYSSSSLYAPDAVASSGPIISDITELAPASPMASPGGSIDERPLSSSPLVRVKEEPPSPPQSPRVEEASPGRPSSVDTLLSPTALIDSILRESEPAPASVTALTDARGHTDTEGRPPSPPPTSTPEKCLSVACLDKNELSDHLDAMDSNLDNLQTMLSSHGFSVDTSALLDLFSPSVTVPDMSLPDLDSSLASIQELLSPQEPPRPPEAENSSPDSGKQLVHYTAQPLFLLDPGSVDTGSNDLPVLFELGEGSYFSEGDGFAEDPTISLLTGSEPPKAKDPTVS
Hypoxia-inducible factor 1-alpha (Homo sapiens), sequence (Q16665 whole entry, looked up): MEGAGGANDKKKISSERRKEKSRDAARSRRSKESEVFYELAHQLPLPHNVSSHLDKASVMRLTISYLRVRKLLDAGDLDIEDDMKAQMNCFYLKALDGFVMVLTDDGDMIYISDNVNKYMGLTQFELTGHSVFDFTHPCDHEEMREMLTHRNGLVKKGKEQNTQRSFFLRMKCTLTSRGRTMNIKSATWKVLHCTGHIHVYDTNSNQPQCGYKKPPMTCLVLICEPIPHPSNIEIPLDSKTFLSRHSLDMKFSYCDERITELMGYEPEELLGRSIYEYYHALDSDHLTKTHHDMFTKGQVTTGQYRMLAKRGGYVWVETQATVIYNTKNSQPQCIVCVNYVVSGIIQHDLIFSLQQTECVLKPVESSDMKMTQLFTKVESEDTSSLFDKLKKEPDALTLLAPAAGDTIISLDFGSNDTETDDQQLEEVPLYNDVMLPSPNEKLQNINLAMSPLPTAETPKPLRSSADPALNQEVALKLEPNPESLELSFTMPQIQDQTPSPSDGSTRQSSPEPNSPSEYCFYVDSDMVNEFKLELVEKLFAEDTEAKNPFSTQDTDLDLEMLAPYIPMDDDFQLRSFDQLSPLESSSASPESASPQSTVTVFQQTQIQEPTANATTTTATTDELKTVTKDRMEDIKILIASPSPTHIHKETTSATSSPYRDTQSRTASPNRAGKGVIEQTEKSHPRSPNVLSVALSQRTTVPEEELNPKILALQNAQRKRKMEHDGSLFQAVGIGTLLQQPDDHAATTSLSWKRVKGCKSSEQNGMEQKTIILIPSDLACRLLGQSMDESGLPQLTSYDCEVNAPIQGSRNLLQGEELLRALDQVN
Hepatocyte nuclear factor 6 (Homo sapiens), sequence (Q9UBC0 whole entry, looked up): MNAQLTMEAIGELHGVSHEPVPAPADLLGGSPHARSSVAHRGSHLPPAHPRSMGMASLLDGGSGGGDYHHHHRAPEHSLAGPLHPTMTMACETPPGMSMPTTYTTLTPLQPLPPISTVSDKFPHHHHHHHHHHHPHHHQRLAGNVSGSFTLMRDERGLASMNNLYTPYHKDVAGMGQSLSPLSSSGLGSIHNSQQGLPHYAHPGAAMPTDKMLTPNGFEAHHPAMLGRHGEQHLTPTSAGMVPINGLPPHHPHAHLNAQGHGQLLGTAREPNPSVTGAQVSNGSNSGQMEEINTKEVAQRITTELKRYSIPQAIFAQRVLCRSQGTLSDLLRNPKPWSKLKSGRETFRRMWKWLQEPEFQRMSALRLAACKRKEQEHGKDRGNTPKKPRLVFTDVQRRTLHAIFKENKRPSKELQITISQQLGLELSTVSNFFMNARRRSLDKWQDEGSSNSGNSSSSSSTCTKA
Bile acid receptor (Homo sapiens), sequence (Q96RI1 whole entry, looked up, the tested form may be a part): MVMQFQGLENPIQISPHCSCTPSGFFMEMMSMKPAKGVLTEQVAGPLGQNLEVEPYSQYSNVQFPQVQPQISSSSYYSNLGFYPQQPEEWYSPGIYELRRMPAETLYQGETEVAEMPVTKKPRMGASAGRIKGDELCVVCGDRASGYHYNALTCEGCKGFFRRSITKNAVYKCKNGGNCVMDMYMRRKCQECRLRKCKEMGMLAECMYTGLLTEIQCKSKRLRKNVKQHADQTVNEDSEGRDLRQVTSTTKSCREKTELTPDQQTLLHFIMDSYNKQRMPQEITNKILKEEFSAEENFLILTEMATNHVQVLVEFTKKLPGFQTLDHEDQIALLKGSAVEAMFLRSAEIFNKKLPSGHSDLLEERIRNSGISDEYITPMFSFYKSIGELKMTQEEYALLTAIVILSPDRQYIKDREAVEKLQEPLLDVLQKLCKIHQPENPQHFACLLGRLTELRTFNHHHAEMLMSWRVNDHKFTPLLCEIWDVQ
Hepatocyte nuclear factor 3-beta (Homo sapiens), sequence (Q9Y261 whole entry, looked up): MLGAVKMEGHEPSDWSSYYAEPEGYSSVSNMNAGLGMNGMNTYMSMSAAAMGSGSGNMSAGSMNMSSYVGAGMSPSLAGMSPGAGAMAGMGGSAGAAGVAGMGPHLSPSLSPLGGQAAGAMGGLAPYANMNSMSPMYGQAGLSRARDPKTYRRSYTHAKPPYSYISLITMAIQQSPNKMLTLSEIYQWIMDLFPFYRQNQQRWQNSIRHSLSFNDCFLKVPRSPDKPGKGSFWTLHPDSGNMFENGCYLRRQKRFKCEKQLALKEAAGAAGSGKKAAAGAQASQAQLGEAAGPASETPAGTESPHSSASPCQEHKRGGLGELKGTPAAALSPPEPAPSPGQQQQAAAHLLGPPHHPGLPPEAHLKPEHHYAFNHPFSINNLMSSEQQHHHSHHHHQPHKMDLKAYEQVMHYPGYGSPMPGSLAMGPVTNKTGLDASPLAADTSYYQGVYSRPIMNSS

O=C1CCCCCCCCCCC(=O)OCCO1
inactive: [1] | [2] | [3] | [4] | [5] | [6] | [7] | [8] | [9] | [10] | [11] | [12] | [13] | [14] | [15] | [16] | [17]

CC(C)c1ccc2c(C(C)C)cc(C(C)C)c(S(=O)(=O)O)c2c1
active: [5] 49.7 µM | [20] 21.1 µM
inactive: [1] | [2] | [3] | [18] | [6] | [7] | [8] | [9] | [19] | [10] | [11] | [12] | [13] | [14] | [15] | [16]

N[C@H]1C(O)O[C@H](CO)[C@H](O)[C@@H]1O (some centres undefined)
inactive: [1] | [2] | [3] | [18] | [6] | [7] | [8] | [9] | [11] | [12] | [13] | [14] | [15] | [16] | [17]
active: [5] 39.9 µM

C=CC(=O)NC(C)(C)CS(=O)(=O)O
inactive: [1] | [2] | [3] | [4] | [5] | [6] | [7] | [8] | [9] | [11] | [12] | [13] | [14] | [15] | [16] | [20] | [17]

C=C(C)c1cccc(C(C)(C)N=C=O)c1
inactive: [1] | [2] | [3] | [4] | [5] | [6] | [7] | [8] | [9] | [10] | [11] | [12] | [13] | [14] | [15] | [20] | [17]

Cc1ccc(OC(=O)CC(C)C)cc1
inactive: [1] | [2] | [4] | [5] | [18] | [7] | [8] | [9] | [19] | [10] | [11] | [12] | [13] | [14] | [15] | [16] | [20] | [17]

Cc1cc(C)c(C)cc1C
inactive: [1] | [2] | [3] | [5] | [18] | [7] | [8] | [9] | [19] | [12] | [13] | [14] | [15] | [16] | [20]

CCC(=O)Oc1ccc(/C(CC)=C(\CC)c2ccc(OC(=O)CC)cc2)cc1
inactive: [2] | [18] | [6] | [7] | [8] | [10] | [12] | [13] | [15]
active: [1] 20.4 µM | [5] 0.0825 µM | [9] 51.5 µM | [11] 16.9 µM | [16] 29.1 µM | [20] 30.6 µM

Cc1cccc(N(C)C(=S)Oc2ccc3ccccc3c2)c1
inactive: [1] | [2] | [4] | [18] | [7] | [8] | [9] | [19] | [10] | [11] | [13] | [15] | [16]
active: [5] 25.3 µM | [20] 1.89 µM | [17] 2.06 µM

O=C1CCC(=O)N1Cl
inactive: [1] | [2] | [4] | [5] | [18] | [6] | [7] | [8] | [9] | [10] | [11] | [12] | [13] | [14] | [15] | [16] | [20] | [17]

C=CC(=O)OCCOC1C2CCC1C1CC=CC12 (centres undefined)
inactive: [1] | [2] | [5] | [18] | [6] | [7] | [8] | [9] | [19] | [10] | [14] | [15] | [16] | [20]

Nc1ccc(N=Nc2ccccc2)c(N)n1
inactive: [2] | [4] | [5] | [18] | [6] | [7] | [8] | [9] | [10] | [11] | [12] | [13] | [15] | [17]
active: [1] 70.9 µM

O=c1[nH]c(=O)c2[nH]c(=O)[nH]c2[nH]1
inactive: [1] | [2] | [3] | [5] | [18] | [7] | [8] | [9] | [10] | [11] | [12] | [13] | [14] | [15] | [20]

O=C(O)C(c1ccc(Cl)cc1)c1ccc(Cl)cc1
active: [5] 2.68 µM | [14] 72.1 µM
inactive: [1] | [2] | [3] | [6] | [7] | [8] | [9] | [19] | [12] | [13] | [15] | [16] | [20] | [17]

CCc1ccc2c(c1)C(=O)c1ccccc1C2=O
inactive: [1] | [2] | [4] | [5] | [18] | [6] | [7] | [8] | [9] | [10] | [11] | [12] | [13] | [14] | [15] | [20] | [17]
